Measured values reported in PubChem BioAssay AID2566 (National Center for Advancing Translational Sciences (NCATS), 2010).
Where “and” joins values, the source holds several entries; their conditions need not be identical. Equal values may be shown once. Inconclusive results are not listed. Calls of active or inactive are those of the source.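 The calls were made as follows: active = compound that pushes labeled neuropeptide S off its receptor in a binding test; inconclusive = all other tested compounds; inactive = none, nothing was called inactive.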

Target: Neuropeptide S receptor (Homo sapiens) (UniProt Q6W5P4)
Test: Confirmation Concentration-Response Assay for Antagonists of the Neuropeptide S Receptor: Radioligand Displacement, SAR for Probe
Conditions: CHO-hNPSR, [125I]Y10-NPS displacement, 1.5 h
From the text: NIH Chemical Genomics Center [NCGC] NIH Molecular Libraries Probe Production centers Network [MLPCN] MLPCN Grant: X01-DA026210-01 Assay Submitter (PI): Heilig, Markus Alexander NCGC Assay Overview: Neuropeptide S receptor (NPSR), previously known as GPR154, is a recently de-orphanized G protein coupled receptor. Its endogenous ligand is the 20 amino acids peptide Neuropeptide S (NPS). […] NPS and its receptor are found in various tissues. Specifically they are highly expressed in brain areas that have been implicated in modulation of arousal, stress and anxiety. Central administration of NPS in mice produces an unusual profile of activity by inducing wakefulness and arousal, while at the same time suppressing anxiety. Therefore, NPSR may represent a novel drug target for the treatment of sleep and anxiety disorders. As one method of confirming the specific activity of compounds active in the primary screen (AID 1461), we developed an assay to measure the displacement of radio-labeled native ligand, NPS, from its receptor in vitro.
The assay was carried out as described (Xu et al. (2004) Neuron, 43: 487-497) with minor modification. Y10-NPS labeled with 125I was bought from NEN Perkin Elmer (Boston, MA). CHO cells stably expressing human NPSR were seeded into 24-well plates and cultured until reaching 90-95% confluency. Cells were washed with 1ml PBS once and then incubated with radioligand with or without compounds or in DMEM medium containing 0.1% bovine serum albumin at 20C for 1.5 hr. Increasing concentrations of compounds or unlabeled human NPS were used to compete with 0.15 nM [125I] Y10-NPS. Nonspecific binding was determined in the presence of 1 uM unlabeled human NPS. Cells were washed twice with cold PBS and lysed with 1 N NaOH. Bound radioactivity was counted in a liquid scintillation counter.

Chain of Neuropeptide S receptor (Homo sapiens) (Q6W5P4 whole entry, looked up): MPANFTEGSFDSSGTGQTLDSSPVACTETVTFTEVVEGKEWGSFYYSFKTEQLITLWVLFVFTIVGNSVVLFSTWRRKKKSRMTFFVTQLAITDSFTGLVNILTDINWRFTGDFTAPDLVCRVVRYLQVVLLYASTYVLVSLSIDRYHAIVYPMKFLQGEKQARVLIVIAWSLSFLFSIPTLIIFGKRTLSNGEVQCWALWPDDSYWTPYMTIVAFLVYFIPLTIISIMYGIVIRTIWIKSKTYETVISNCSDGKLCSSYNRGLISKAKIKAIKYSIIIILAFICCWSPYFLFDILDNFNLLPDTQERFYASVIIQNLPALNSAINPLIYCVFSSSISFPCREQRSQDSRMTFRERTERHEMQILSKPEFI

Potency, active:
N#CC1=C(NC=NCc2ccccc2)Oc2ccc3ccccc3c2C1c1ccccc1 (centres undefined) 322 nM
COc1cccc(C2c3c(ncn(CCN4CCOCC4)c3=N)Oc3ccc4ccccc4c32)c1 (centres undefined) 439 nM
O=C1OC(c2ccccc2)(c2ccccc2)N2CCN(C(=O)NCc3ccc(F)cc3)CC12 (centres undefined) 5.93 nM
COc1cccc(C2c3c(ncn(-c4ccccc4)c3=N)Oc3ccc4ccccc4c32)c1 (centres undefined) 266 nM
CCOC(=O)C1CCCN(c2ncnc3c2oc2ccccc23)C1 (centres undefined) 26400 nM
COc1ccc(C2c3c(ncn(CCN4CCOCC4)c3=N)Oc3ccc4ccccc4c32)cc1OC (centres undefined) 256 nM and 190 nM
CCC(C)(CCN1CCOCC1)N(Cc1cc2ccccc2n(C)c1=O)C(=O)C1CCCCC1 (centres undefined) 6.54 nM
N=c1c2c(ccn1-c1ccccc1)Oc1ccc3ccccc3c1C2c1ccccc1 (centres undefined) 367 nM
CCOC(=O)CC(=O)Nc1ncnc2c1C(c1ccccc1)c1c(ccc3ccccc13)O2 (centres undefined) 616 nM
